# In PubChem BioAssay AID463173 (ICCB-Longwood Screening Facility, Harvard Medical School, 2010):
# Hit rate of the full screen: of about 52,000 compounds, about 1,700 (3.3%) were called active. Cut-off read from the data, not from the text of the source: active = survival mostly below about 52% (no sharp cut-off); inactive = mostly above about 56%. Only a selection was taken, and actives are over-represented in it overall.
# Test system: Wild type
# Assay: growth inhibition of S. aureus wild type versus tarO mutant, primary screen, teichoic acid synthesis inhibitors, RN4220, OD600 (AID 463173)
# Conditions: S. aureus RN4220 wild type/DeltatarO growth, OD600, 18 h, active compounds read low, screened at 18.75 µg/mL (by protocol)
row,SMILES,survival
1,CCc1ccc(NC(=O)c2cnc3sc(N4CCCC4)nn3c2=O)cc1,85% (inactive)
2,O=C(CN1C(=O)c2ccccc2Sc2ccc(C(=O)N3CCOCC3)cc21)Nc1ccc(Cl)cc1F,73% (inactive)
3,CCOC(=O)c1c(C)[nH]c(C)c1S(=O)(=O)N1CCC(C(=O)NCc2ccccc2)CC1,55% (inactive)
4,COc1ccc(NC(=O)CC2C(=O)N(c3ccccc3)C(=O)N2C2CCCCC2)cc1 (stereo not given),70% (inactive)
5,C=Cc1ccc(Cn2c(C(=O)O)c(CNCc3cc(Br)ccc3OC)c3ccc(C)cc32)cc1,99% (inactive)
6,CCN(Cc1ccccc1)C(=O)Cn1cc(S(=O)(=O)Cc2cccc(Cl)c2)c2ccccc21,75% (inactive)
7,Cc1ccc(-n2c(SCC(=O)N3CCC(C)CC3)nc3c([nH]c4ccccc43)c2=O)cc1,-6% (active)
8,CC(C)CCNC(=O)Cn1cc(S(=O)(=O)Cc2ccc(F)cc2)c2ccccc21,91% (inactive)
9,CCOC(=O)c1c(C)[nH]c(C)c1S(=O)(=O)N1CCC(C(=O)Nc2ccc(OCC)cc2)CC1,-3% (active)
10,CCOC(=O)c1c(NC(=O)COc2ccc(Cl)cc2Cl)sc2c1CCCCC2,76% (inactive)
11,CCOC(=O)c1ccc(N2C(=O)c3n[nH]c(-c4cccs4)c3C2c2ccc(C)cc2)cc1 (stereo not given),66% (inactive)
12,COc1ccc(CNC(=O)c2ccc(-c3nc(CSc4ccccc4)c(C)o3)cc2)c(OC)c1,100% (inactive)
13,CCOC(=O)c1cc(=O)n2[nH]c(-c3ccc(C)cc3)cc2n1,107% (inactive)
14,CC(C)(C)OC(=O)N1CCC(c2c(C(=O)NC3CCN(Cc4ccccc4)CC3)cnn2-c2ccc(F)cc2F)CC1,-4% (active)
15,Cc1cc(C)cc(NC(=O)C2CCN(S(=O)(=O)c3cccc(-c4noc(C)n4)c3)CC2)c1,-6% (active)
16,O=C(C1CCN(c2ncnc3c2nc2n3CCCCC2)CC1)N1CCN(c2ccccc2)CC1,71% (inactive)
17,Cc1ccc(Cn2c(CO)cnc2SCC(=O)NCc2ccccc2Cl)cc1,80% (inactive)
18,Cc1ccc(Cl)cc1N1CCN(C(=O)CCS(=O)(=O)c2cc(Br)cc3c2N(C(=O)C2CC2)CC3)CC1,80% (inactive)
19,COc1ccc(-c2nn(C)c3sc(C(=O)NCCN(C)C)cc23)cc1OC,82% (inactive)
20,COC(=O)c1ccc(Nc2nc(-c3ccc(C)cc3)nc3ccccc23)cc1,7% (active)

row,SMILES,survival
1,COc1ccc(S(=O)(=O)n2nc(C)c(S(=O)(=O)N3CCC(C)CC3)c2C)cc1OC,81% (inactive)
2,CCC(=O)N1CCc2cc(S(=O)(=O)N(C)c3cccc(C)c3)ccc21,86% (inactive)
3,Nc1ccc(S(=O)(=O)N2CCSC2C(=O)O)cc1 (stereo not given),101% (inactive)
4,O=C(Nc1ccc(Br)cc1)Nc1nc2c(s1)CCCCCC2,82% (inactive)
5,CCCCOC(=O)c1cccc(NC(=O)/C=C/c2ccccc2Cl)c1,7% (active)
6,COCC(C)NC(=O)C1=CC(c2ccc3c(c2)OCO3)=NS(=O)(=O)N1C (stereo not given),103% (inactive)
7,COc1ccccc1Cc1nc2ccccc2nc1SCC(=O)N1CCc2ccccc21,49% (inactive)
8,CCOC(=O)c1cnc2c(Cl)cc(Cl)cc2c1Nc1cc(C(=O)O)ccc1C,61% (inactive)
9,COc1ccc(-c2nc(CCNC(=O)c3cccs3)cs2)cc1OC,159% (inactive)
10,COc1ccc(C(C)=O)cc1CSc1nc(NCCc2ccccc2)c2ccccc2n1,47% (inactive)
11,COc1cccc(-c2cc(C(=O)Nc3cc(OC)c(OC)c(OC)c3)on2)c1,69% (inactive)
12,COc1ccc(N(CC(=O)N2CCN(c3cccc(Cl)c3)CC2)S(=O)(=O)c2c(C)noc2C)cc1,84% (inactive)
13,CCc1cccc(NC(=O)C(Cc2ccccc2)n2cccc2)c1 (stereo not given),12% (active)
14,CCN(C(=O)CSc1nc2ccccc2n1Cc1cc(C)ccc1C)c1ccccc1,72% (inactive)
15,CCC(C(=O)OCc1cc(=O)n2nc(CCOC)sc2n1)c1ccccc1 (stereo not given),136% (inactive)
16,CCS(=O)(=O)c1oc(-c2ccc(F)cc2)nc1S(=O)(=O)c1ccc(Br)cc1,-1% (active)
17,Cc1ccc(CNC(=O)CN2C(=O)CCn3nc(-c4ccccc4)cc32)cc1,68% (inactive)
18,CC(C)CCN(Cc1ccco1)C(=O)c1cc2c(Cl)nc3ccccc3c2s1,77% (inactive)
19,COC(=O)c1ccc(Cn2c(=O)cc(C)c3c(C)nn(C)c32)cc1,53% (inactive)
20,Clc1cccc(N2CCN(c3nc4ccccc4n4cnnc34)CC2)c1,70% (inactive)

row,SMILES,survival
1,Cc1ccc(C(=O)Nc2nc(-c3nnn(-c4cccc(C(F)(F)F)c4)c3C)ns2)cc1,75% (inactive)
2,COC(=O)c1ccc(NC(=O)c2cc(S(=O)(=O)N3CCOCC3)cn2C)cc1,84% (inactive)
3,CCc1ccc(S(=O)(=O)NCc2cccn2Cc2cccc(C)c2)cc1,71% (inactive)
4,N#CCOc1nc(OCC#N)nc(OCC#N)n1,-1% (active)
5,O=C(NCc1ccc(F)cc1Cl)c1ccc(CSCc2ccccc2Cl)o1,53% (inactive)
6,Cc1ccc(C)c(NC(=O)c2nc(S(=O)(=O)Cc3ccc(F)cc3)ncc2Cl)c1,109% (inactive)
7,COc1ccc(NC(=O)C2=C(C)C(=O)OC23CCN(C(C)C)CC3)cc1Cl,77% (inactive)
8,Brc1ccc2nc(SCCOc3ccccc3)[nH]c2c1,0% (active)
9,CC1CCN(S(=O)(=O)c2ccc(S(=O)(=O)N3CCCN(Cc4ccccc4)C3)cc2)CC1,107% (inactive)
10,O=C(NCc1ccc(Cl)cc1)C(=O)NCC(c1ccco1)S(=O)(=O)c1cccs1 (stereo not given),76% (inactive)
11,Cc1ccc(C(=O)n2nc(C)c(S(=O)(=O)N3CCOCC3)c2C)cc1,85% (inactive)
12,CCCCCCc1cc2cc(-c3nnc(-c4cccc(Cl)c4)o3)c(=O)oc2cc1O,72% (inactive)
13,CC(=O)N1c2ccccc2C(C)(c2ccc(C)cc2)CC1(C)C (stereo not given),-2% (active)
14,Cc1ccc(OCCCn2c(CCNC(=O)C3CCCCC3)nc3ccccc32)c(C)c1,95% (inactive)
15,Cc1cccc(C(=O)Nc2ccc(N3CC=C(c4ccccc4C)CC3)c(C(=O)O)c2)c1,66% (inactive)
16,COc1ccc(OCC(=O)NCc2ccc3c(c2)CCN3C(=O)c2cccc(C)c2)cc1,72% (inactive)
17,COC(=O)C1=C(C)N(C(C)C)C(=O)C1(NC(=O)c1ccc(C(C)(C)C)cc1)C(F)(F)F (stereo not given),65% (inactive)
18,Cc1cccc(NC(=O)c2ccccc2)n1,107% (inactive)
19,CCOc1ccc(N2CC(c3nc4ccccc4n3CCOc3ccc(CC)cc3)CC2=O)cc1 (stereo not given),79% (inactive)
20,CCOC(=O)c1cc2c(=O)n3ccccc3nc2n(Cc2ccco2)c1=NC(=O)c1ccc(C(C)(C)C)cc1,72% (inactive)
